What all share (test): PBM binding z-score (relative to random genomic background probes); higher = stronger binding; sequences stand for … in GC…GCGATTGACAGCGTAGAATGAAGG
Assay [1] concerns FXR:RXRa (NR concentration 270 nM, RXRa partner concentration 90 nM). The method in brief:
(§1)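 Binding z-scores take random background probes as their reference. They come from custom Agilent 4×180K protein-binding microarrays incubated 1 h with ligand-free nuclear receptor dimers, with antibodies against each partner (one per run) detecting binding. Scanned fluorescence was regression-normalized.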

Assay [2] relates to LXRa:RXRa (NR concentration 270 nM, RXRa partner concentration 90 nM). In a few lines:
as §1

Assay [3] concerns LXRa homodimer (NR concentration 270 nM). In a few lines: as §1
Assay [4] deals with LXRb:RXRa (NR concentration 270 nM, RXRa partner concentration 90 nM). In a few lines: as §1
Assay [5] concerns LXRb homodimer (NR concentration 270 nM). In a few lines:
as §1

In assay [6] the test system is PPARa:RXRa (NR concentration 270 nM, RXRa partner concentration 90 nM). In a few lines: as §1
The subject of assay [7] is PPARg:RXRa (NR concentration 180 nM, RXRa partner concentration 90 nM). The method in brief:
as §1

Assay [8] relates to PPARg:RXRa 270nM:90nM, anti-RXR (NR concentration 270 nM, RXRa partner concentration 90 nM). In a few lines: as §1
Assay [9] has as its system PPARg:RXRa 30nM:10nM, anti-RXR (NR concentration 30 nM, RXRa partner concentration 10 nM). The method in brief:
as §1

For assay [10], the system named is PPARg:RXRa 90nM:30nM, anti-RXR (NR concentration 90 nM, RXRa partner concentration 30 nM). In a few lines:
as §1

The subject of assay [11] is PPARg:RXRa DBDmut IVT, anti-RXR (DBD mutation: RXRa K156A/R161A, NR concentration 270 nM, RXRa partner concentration 90 nM). In a few lines: as §1
The subject of assay [12] is PPARg:RXRa IVT, anti-PPARg (NR concentration 270 nM, RXRa partner concentration 90 nM). The method in brief:
as §1

The subject of assay [13] is PPARg DBDmut:RXRa IVT, anti-PPARg (DBD mutation: PPARg1 K132A/R137A, NR concentration 270 nM, RXRa partner concentration 90 nM). In a few lines:
as §1

Assay [14] relates to PPARg DBDmut IVT, anti-PPARg (DBD mutation: PPARg1 K132A/R137A, NR concentration 270 nM). In a few lines:
as §1

The test system of assay [15] is PPARg homodimer (NR concentration 180 nM). The method in brief: as §1
Assay [16] has as its system PXR:RXRa (NR concentration 270 nM, RXRa partner concentration 90 nM). In a few lines: as §1
Assay [17] relates to PXR homodimer (NR concentration 270 nM). The method in brief:
as §1

Assay [18] has as its system RARa:RXR (NR concentration 270 nM, RXRa partner concentration 90 nM). The method in brief: as §1
The test system of assay [19] is RARa homodimer (NR concentration 270 nM). The method in brief:
as §1

The test system of assay [20] is RARb:RXRa (NR concentration 270 nM, RXRa partner concentration 90 nM). In a few lines:
as §1

Drawing on the supplement of paper PMC6555819, this text covers PBM binding z-score for 7 sequences.

Turning to GCATATAGGTAATACATGGTGAAAGTCCGATTGT, the PBM binding z-score was -0.0336 in assay [1]; 0.0177 in assay [2]; 0.188 in assay [3]; -0.279 in [4]; -0.173 in [5]; 0.369 in assay [6]. Besides, the PBM binding z-score in [7] is 0.96; in assay [8], 0.694; in [9], 0.313; in assay [10], 0.476; in [11], 3.87; in assay [12], 2.35. Besides, the PBM binding z-score turned out to be 0.904 in [13]; 0.833 in [14]; 0.511 in assay [15]; 0.00943 in assay [16]; 0.145 in assay [17]; 0.174 in assay [18]. Besides, the PBM binding z-score in assay [19] is 0.397; in [20] it was -0.202.
On to TGGCAAAGTTCAAAGGTAACGTAAGTATCCACAC, for which the PBM binding z-score in assay [1] was found to be 7.23; in assay [2], 6.17; in assay [3] it was 4.18; in [4], 4.49; in assay [5], 1.25; in [6], 5.55. Further, the PBM binding z-score was 6.74 in [7]; 7.1 in assay [8]; 4.38 in [9]; 6.02 in [10]; -0.0424 in assay [11]; 3.1 in [12]. Further, the PBM binding z-score in [13] stood at 0.662; in assay [14], 1.12; in assay [15] it was 3.45; in assay [16] it was 5.58; in assay [17] it was 4.43; in assay [18], 6.87. The PBM binding z-score in assay [19] worked out at 1.43; in assay [20] it was 5.11.
For TCATATAGCTAAAAGGTGAAAGTCGGTGTGGTAA, the PBM binding z-score was 0.855 in [1]; 1.02 in assay [2]; 0.0787 in assay [3]; 1.2 in [4]; -0.577 in [5]; 2.26 in assay [6]. Moreover, the PBM binding z-score in assay [7] was 0.863; in assay [8], 2.94; in assay [9] it was 3.25; in assay [10], 3.08; in [11], 2.08; in assay [12] it was 0.996. For the same sequence, the PBM binding z-score came out at 0.333 in [13]; 0.116 in assay [14]; 0.824 in [15]; 0.793 in [16]; 0.353 in [17]; 1.37 in assay [18]. Besides, the PBM binding z-score in assay [19] was determined as 0.703; in assay [20], 1.5.
With TCTTGTAGATCAACAGGAGCTTAAGAAAGATCGA, the PBM binding z-score in assay [1] was -0.438; in assay [2], -0.744; in assay [3] it was -1.18; in assay [4] it was -0.366; in assay [5] it was -0.825; in assay [6] it was 0.0739. The PBM binding z-score in assay [7] is -0.318; in assay [8], 0.847; in [9], 2.14; in [10], 1.43; in assay [11] it was 1.16; in [12] it was 0.103. Moreover, the PBM binding z-score was 0.548 in assay [13]; -0.235 in [14]; -1.17 in assay [15]; -0.361 in assay [16]; -0.82 in [17]; -0.535 in [18]. The PBM binding z-score in assay [19] was -0.604; in assay [20], -0.522.
As for GAGACAGGGTCAGCTAGAGGCCAGAGTATGGAAA, the PBM binding z-score was 4.45 in assay [1]; 2.53 in assay [2]; -0.421 in assay [3]; 2.21 in [4]; -1.18 in [5]; 4.46 in assay [6]. Besides, the PBM binding z-score was determined as 2.91 in assay [7]; 2.82 in assay [8]; 0.35 in [9]; 1.21 in [10]; 0.507 in assay [11]; 1.1 in [12]. Besides, the PBM binding z-score is -0.524 in assay [13]; -0.747 in assay [14]; 3.57 in assay [15]; 3.34 in assay [16]; 0.373 in [17]; 4.73 in [18]. In addition, the PBM binding z-score is 0.0826 in assay [19] and 4.09 in assay [20].
For CAAATTAGGTCACAGAGGTCAAAGTCCGTGCGTA, the PBM binding z-score in [1] worked out at 7.48; in assay [2], 6.57; in assay [3], 7.83; in assay [4], 6.26; in [5], 2.94; in assay [6] it was 6.44. Also, the PBM binding z-score is 9.76 in assay [7]; 8.05 in [8]; 6.42 in assay [9]; 8.29 in assay [10]; 8.01 in [11]; 8.49 in [12]. The PBM binding z-score in assay [13] amounted to 2.82; in assay [14] it was 1.45; in assay [15], 5.32; in [16], 6.74; in assay [17] it was 11.4; in assay [18], 7.4. Moreover, the PBM binding z-score in assay [19] turned out to be 3.41; in [20], 5.27.
CAAACTAGGTCACCGGAAGGTCAGAGTCCGCATG: the PBM binding z-score came out at 5.32 in assay [1]; 4.74 in [2]; 2.63 in assay [3]; 4.09 in assay [4]; 0.598 in assay [5]; 5.96 in assay [6]. In addition, the PBM binding z-score stood at 9.65 in assay [7]; 7.46 in [8]; 5.57 in [9]; 7.33 in assay [10]; 8.5 in assay [11]; 8.94 in assay [12]. For the same sequence, the PBM binding z-score in [13] stood at 4.78; in assay [14] it was 2.92; in assay [15] it was 4.96; in assay [16], 4.71; in assay [17] it was 0.703; in assay [18] it was 6.14. For the same sequence, the results for the PBM binding z-score in assay [19] and in [20] were 2.03 and 5.31, respectively.
